High-throughput results deposited in PubChem BioAssay by National Center for Advancing Translational Sciences (NCATS).
This excerpt belongs to a sample that is enriched for hits.
GPT2 inhibitor – blocks human glutamate pyruvate transaminase 2; Q8TD30; Recombinant GPT2, coupled pyruvate oxidase/HRP Amplex Red fluorescence; 0.25% of 100,000 active; Potency, µM (top dose mostly 57.7 µM), hits mostly inhibitors; active = well fitted inhibition curve with a large enough effect; note: nearly all actives have a fitted effect of over 60% in size
Target sequence (Q8TD30 whole entry, looked up): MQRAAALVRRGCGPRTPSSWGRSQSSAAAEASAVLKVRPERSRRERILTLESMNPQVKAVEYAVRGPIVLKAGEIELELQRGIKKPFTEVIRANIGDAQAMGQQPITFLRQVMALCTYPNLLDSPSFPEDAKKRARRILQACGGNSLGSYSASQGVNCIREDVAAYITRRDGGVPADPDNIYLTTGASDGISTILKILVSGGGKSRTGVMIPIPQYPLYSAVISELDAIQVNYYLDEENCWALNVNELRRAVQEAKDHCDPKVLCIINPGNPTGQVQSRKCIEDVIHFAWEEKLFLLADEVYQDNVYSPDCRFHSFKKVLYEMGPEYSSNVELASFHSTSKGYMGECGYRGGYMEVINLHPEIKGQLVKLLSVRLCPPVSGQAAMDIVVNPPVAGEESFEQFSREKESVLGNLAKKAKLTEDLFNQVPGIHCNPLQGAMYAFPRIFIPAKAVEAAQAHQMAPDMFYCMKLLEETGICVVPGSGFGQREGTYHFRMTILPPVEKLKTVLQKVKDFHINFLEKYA
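Recombinant GPT2 (10ng/uL) with 250uM a-KG and 2mM L-alanine, 30 min at room temperature, in HEPES pH 7.5 buffer. Pyruvate detected by pyruvate oxidase/HRP/Amplex Red fluorescence after 30 min in the dark; AOA (50uM) as positive control.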
Hits are given with their value; n = inactive; ! = not confirmed by another sample; [ ] = another dose, or the depositor's remark.

SMILES | GPT2 inhibitor
C=CC1C(O[C@@H]2O[C@H](CO)[C@@H](O)[C@H](O)[C@H]2O)OC=C(C(=O)OC)C1CC(=O)O (some centres not stated) | n
CNC(=O)[C@@H]1CN(C(=O)c2ccc3c(c2)OCO3)C[C@H]1c1nc(COC)no1 | n
CC(=O)Nc1ccc(NC(=O)c2cc3c(n2C)CCN(Cc2ccccc2)C3)cc1 | n
COc1ccc(NC(=O)c2cn3ccnc(-c4ccc(C)cc4)c3n2)c(OC)c1 | n
O=C1OC(CN2CCOCC2)CN1/N=C/c1ccc([N+](=O)[O-])o1 (configuration not stated) | n
CCOC(=O)N1CCC(NCCNC(=O)c2ccccc2C)CC1 | n
COc1ccccc1CNC[C@H]1O[C@H](Cc2cc(-c3ccccc3)on2)CC[C@@H]1O | n
CC(C)c1ccc(CN2CCCC(O)(CNCCN3CCNCC3)C2=O)cc1 (configuration not stated) | n
CN(C)C(=O)c1cccnc1OC1CCN(S(=O)(=O)c2ccc3c(c2)CCC3)C1 (configuration not stated) | n
CCCc1nnc(C[C@@H]2C[C@@H](C(C)C)[C@H](CNCc3cccnc3)C=C2C)o1 | n
CNC(=O)[C@H]1C[C@H](Oc2cccnc2)CN1C(=O)Cc1cccc(C)c1 | n
CNC(=O)COC(=O)N1CCC(CCc2ccc(Cl)cc2)CC1 | n
Oc1ccc(/C=C/c2cc(O)cc(O)c2)cc1 | n
COc1ccc([C@@H]2CN(C(=O)CCc3ccsc3)C[C@H]2N(C)C)cc1 | n[11.5 µM]
COCCOc1cc(C)c2c(c1C)C[C@H]([C@H](C)C(=O)Nc1ccccn1)CC2 | n
Cc1nnnn1CCC(=O)N[C@H]1[C@H]2CCO[C@H]2[C@@H]1N1CCCCC1 | n
CC(C)=CC[C@@H](O)C1=CC(=O)c2c(O)ccc(O)c2C1=O | 12µM
CCOC(=O)N1CCC(Nc2ccc(Cl)cc2N)CC1 | 8.9µM
O=S(=O)(NCC1(COc2cnccn2)C[C@@H](O)[C@@H](O)C1)c1ccc(Cl)cc1 (some centres not stated) | n
O=C(c1cn(-c2ccccc2)nn1)N1CCCCCC1c1ccco1 (configuration not stated) | n
CC1CCN(C(=O)c2ccccc2OCC2CCCN(C(C)C)C2)CC1 (configuration not stated) | n
COc1ccc(Cn2c(=O)c(C(=O)NCC3CC3)nc3cccnc32)cc1 | n
CN1C(=O)Cc2ccccc2C1C(=O)N1CCN(c2ccc(F)cc2)CC1 (configuration not stated) | n
Nc1cc(-c2ccncc2)c[nH]c1=O | 10µM
CCN(CC)Cc1ccc2cc(COC(=O)Nc3ccc(C(=O)NO)cc3)ccc2c1 | 15µM
SMILES | GPT2 inhibitor
COCc1nc(C2CCCN(C(=O)c3sccc3C)C2)no1 (configuration not stated) | n
COc1cc(C)c(Sc2cnc(NC(=O)c3ccc(CNC(C)C(C)C)cc3)s2)cc1C(=O)N1CCN(C(C)=O)CC1 (configuration not stated) | n
CN(C)CC1(O)CCC2(CCN(C(=O)C3CCCC3)CC2)CC1 | n
CCN(CC)Cc1cnc2c(C(=O)Nc3ccc(OC)c(OC)c3)cnn2c1 | n[11.5 µM]
O=c1c(-c2ccc(O)cc2)coc2cc(O)cc(O)c12 | n
CC(=O)N[C@@H](CCC(N)=O)C(=O)O | n
CC1(C)OC2=C(C(=O)c3ccccc3C2=O)[C@H](NCc2ccccc2)[C@H]1O | 14µM
COc1ccc(Cl)cc1C(=O)N1C[C@@H](CN2CCCCCC2)[C@@H](CO)C1 | n[11.5 µM]
CN(C)c1cccc(-c2c3c(=O)n(-c4ccccc4Cl)[nH]c3cc(=O)n2C)c1 | 15µM!
Cc1cc(=O)oc2c(C=O)c(O)ccc12 | n
O=c1cc(O)cc(/C=C/c2ccc(O)c(O)c2)o1 | 6.3µM
O=C(NC1CCc2nn(CC3CC3)c(=O)n2CC1)c1cc2ccccc2[nH]1 (configuration not stated) | n
COc1ccc(CCC(=O)N2CCCC(c3nc(C)ncc3-c3cccc(C)c3)C2)cc1OC (configuration not stated) | n
O=C1C[C@@H](c2ccc(O)cc2)Oc2cc(O)cc(O)c21 | n
Oc1ccc(C=Cc2cc(O)cc(O)c2)cc1 | n
c1coc(-c2nc3ccncc3[nH]2)c1 | 32µM!
O=c1c(O)c(-c2ccc(O)c(O)c2)oc2cc(O)cc(O)c12 | 14µM!
COc1cc(C(O)CO)ccc1O (configuration not stated) | n
O=C(NC[C@H]1OC[C@@H](NCc2ccccc2)[C@@H]1O)c1ccccc1 | n
CN1CCCCCC(O)c2cc(C(=O)NCCCN3CCCC3=O)ccc21 (configuration not stated) | n
Oc1cc(O)c2c(c1)O[C@H](c1ccc(O)c(O)c1)[C@H](O)C2 | 28µM
COc1ccccc1-c1nnc2ccc(C(=O)NCc3cccc(Cl)c3)cn12 | n
CNC[C@H](O)c1cccc(O)c1 | n
O=C1CO[C@H]2CCN(Cc3cccs3)CC[C@@H]2N1Cc1c[nH]c2ccccc12 | n
CC(C)c1noc(-c2cn(C3CCN(C(=O)c4ccc5c(c4)OCO5)C3)nn2)n1 (configuration not stated) | n
SMILES | GPT2 inhibitor
Cn1cc(CNCC2(COc3cccnc3)C[C@@H](O)[C@@H](O)C2)c2ccccc21 (some centres not stated) | n
COc1ccc(C(=O)NCCNC(=O)c2cccc(-c3ncccc3C#N)c2)cc1 | n
CCN(CC)C(=O)/C(C#N)=C/c1cc(O)c(O)c([N+](=O)[O-])c1 | 8.9µM
O=C(CCCN1CCN(c2ccc(F)cc2)CC1)NC1c2ccccc2CSc2ccccc21 (configuration not stated) | 1.2µM
COc1ccc(NC(=O)CCC2CCN(C(=O)c3ccc(OC)o3)CC2)c(OC)c1 | n
COc1ccc(CN2CCC([C@@H]3CNC[C@H]3CO)CC2)c(Cl)c1OC | n
CCCc1noc(-c2cccn3c(CNC(=O)Cc4c[nH]c5ccccc45)nnc23)n1 | n
CC(=O)N1Cc2ccccc2CC2(CCCCN2Cc2ccncc2)C1 (configuration not stated) | n
COCCNC(=O)c1cc(-c2ccc(Cl)cc2Cl)nc2c1cnn2C | n
CC(C)c1ccccc1Cc1cc(C(=O)Nc2ccc(S(=O)(=O)c3ccccc3C(C)(C)C)cc2)c(O)c(O)c1O | 27µM
Cc1nc2c(NC(=O)Nc3cccc(C(F)(F)F)c3)cccn2n1 | n
CCNC(=O)CC1COCCN1C(=O)c1csc(-c2cccs2)n1 (configuration not stated) | n
CC(C)NCC(O)c1ccc2ccccc2c1 (configuration not stated) | n
Cc1ccc(Cl)cc1NC(=O)Cn1c(C)cc2nc3n(c(=O)c21)CCC3 | n
c1ccc(-c2nc3ccncc3[nH]2)cc1 | n
O=C(CCCCCN1CCN(c2ccccc2-c2ccccc2)CC1)NC1CCCc2ccccc21 (configuration not stated) | n
COc1ncccc1-c1cnc2[nH]cc(CC(=O)NCc3ccco3)c2c1 | n
O=C(/C=C/c1ccc(O)c(O)c1)OCCc1ccccc1 | n
COc1ccc(NC(=O)c2cc3c(n2C)CCN(Cc2ccc(F)cc2)C3)cc1 | n
COCc1noc(CN2CCN(C)C3(CCC(=O)N(CC4CC4)CC3)C2)n1 (configuration not stated) | n
